Compounds with a hit are over-represented: about 1.2% of the library has one in this group of screens.
USP2a block – blocks human ubiquitin-specific protease USP2a; USP2 core, Ub-CHOP2 coupled fluorogenic reporter, 485/531; O75604; Potency, µM (series often up to 38.3 µM), for inactives: top-dose activity change, negative = inhibition, usual class: inhibitors; 0.01% of 330,000 active;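 also: potency is read from the fitted curve at half-maximal effect; plate controls were DMSO wells for no effect and full inhibition by NEM control for full effect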
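Cell-free coupled assay: 10nM USP2 core preincubated 30min RT with compound in Tris-HCl pH 8.0/CaCl2/CHAPS buffer, then 25nM Ub-CHOP2 and 25nM reporter substrate; fluorescence (Ex 485/Em 531) read after 60min RT, normalized to NEM inhibition, concentration-response curves fitted.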
L3MBTL1 inh-1 – inhibitors of human L3MBTL1; Q9Y468; AlphaScreen L3MBTL1–H3K9me1 peptide binding; Potency, µM (series often up to 57.1 µM), for the others: top-dose activity, negative = inhibition, most hits filed as inhibitors; 0.66% of 230,000 active; AID 485360; also: potency is read from the fitted curve at half-maximal effect; % is scaled to controls: 0 for no effect and ±100 for the full control effect; nearly all actives have a fitted effect of over 60% in size
Target sequence (Q9Y468 whole entry, looked up): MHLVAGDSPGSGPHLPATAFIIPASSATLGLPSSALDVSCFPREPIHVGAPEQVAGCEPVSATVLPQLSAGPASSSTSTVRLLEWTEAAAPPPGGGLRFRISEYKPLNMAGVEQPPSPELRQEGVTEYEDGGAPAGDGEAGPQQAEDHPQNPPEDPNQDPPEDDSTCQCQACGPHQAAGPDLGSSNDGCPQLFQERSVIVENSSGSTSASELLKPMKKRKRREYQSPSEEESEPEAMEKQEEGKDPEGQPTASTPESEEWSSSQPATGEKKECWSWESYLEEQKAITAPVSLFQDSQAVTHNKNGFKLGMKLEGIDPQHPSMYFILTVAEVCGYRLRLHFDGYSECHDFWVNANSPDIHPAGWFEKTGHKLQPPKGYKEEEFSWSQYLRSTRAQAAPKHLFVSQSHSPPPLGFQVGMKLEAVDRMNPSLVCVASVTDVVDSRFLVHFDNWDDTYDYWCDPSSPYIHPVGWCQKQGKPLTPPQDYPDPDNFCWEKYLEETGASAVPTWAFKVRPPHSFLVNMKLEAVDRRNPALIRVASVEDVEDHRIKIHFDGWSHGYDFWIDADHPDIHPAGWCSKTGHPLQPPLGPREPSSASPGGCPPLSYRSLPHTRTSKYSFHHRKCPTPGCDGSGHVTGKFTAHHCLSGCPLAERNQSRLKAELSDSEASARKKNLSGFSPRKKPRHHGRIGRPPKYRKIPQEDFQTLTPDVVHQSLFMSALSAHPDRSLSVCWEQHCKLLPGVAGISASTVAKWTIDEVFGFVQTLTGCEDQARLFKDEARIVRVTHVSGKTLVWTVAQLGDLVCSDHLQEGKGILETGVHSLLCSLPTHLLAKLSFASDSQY
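AlphaScreen assay: L3MBTL1 (50 nM final) was preincubated 30 min at room temperature with biotinylated H3(1-15)K9me1 peptide (75 nM final), then 30 min with library compounds; streptavidin donor and nickel chelate acceptor beads (10 ug/mL final) added, 30 min dark.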
CtBP-E1A blk – blocks the CtBP interaction with E1A | 0.49% of 340,000 active | AID 651724 | AlphaScreen GST-E1A/His-CtBP binding, 1536-well; hits give low values | activity change, % (no concentration beside the values); in the data active = activity change below about -65%; inconclusive = mostly about -30% to -63%; also: % is scaled to controls: 0 for no effect and ±100 for the full control effect
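Homogeneous bead-based format: GST-tagged E1A captured on glutathione donor beads, His-tagged CtBP on nickel acceptor beads; compounds precede bead addition by 2 h at 37 °C.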
uPA surface inh – cell surface uPA generation inhibition | cell surface uPA generation assay, qHTS | 0.31% of 330,000 active | Potency, µM (doses to about 38.3 µM), for inactives: at the highest dose activity change, negative = inhibition, actives largely listed as inhibitors; active = well fitted inhibition curve with a large enough effect; inconclusive = small, poorly fitted or top-dose-only effect; inactive = no such curve, though single readings can be large or run the other way; tested in mouse RAW 264.7 cells; also: potency is read from the fitted curve at half-maximal effect; % is scaled to controls: 0 for no effect and ±100 for the full control effect; nearly all actives have a fitted effect of over 55% in size
Six1-Eya2 blk – Six1/Eya2 interaction inhibition | Q15475+O00167 | AlphaScreen GST-Six1/His-Eya2 binding, biochemical; hits give low values | activity change, % (test concentration not listed) | 0.56% of 360,000 active | AID 651725; in the data active = activity change below about -65%; inconclusive = mostly about -30% to -63%; also: % is scaled to controls: 0 for no effect and ±100 for the full control effect
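GST-Six1 + His-Eya2 (5X stock: 250/500 nM); Tris pH 8.0, 300 mM NaCl, 0.05% BSA, 0.02% Tween 20; GSH donor/Ni acceptor beads; 1 h 37 °C dark; AlphaScreen readout.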
Eya2 inh – inhibitors of human Eya2 phosphatase activity; recombinant Eya2, OMFP fluorescence dephosphorylation (OMFP is methylfluorescein phosphate); Potency, µM (highest dose often 76.9 µM), inactives show at the top dose activity, negative = inhibition, usual class: inhibitors; 0.006% of 330,000 active; AID 488837; also: potency is read from the fitted curve at half-maximal effect; % is scaled to controls: 0 for no effect and ±100 for the full control effect
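Eya2 (0.2 uM) preincubated 10 min at ambient with compound, then OMFP substrate added at 50 uM; 10 min reaction in 50 mM HEPES pH 7.5, 50 mM NaCl, 5 uM MgCl2, 0.05% BSA, 1 mM DTT. Fluorescence read at Ex 485/Em 525 nm.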
L3MBTL1 inh-2 – validation of human L3MBTL1 methyl-lysine binding inhibitors; Potency, µM, actives largely listed as inhibitors; 91% of 500 active; shares compounds with L3MBTL1 inh-1; L3MBTL1 methyl-lysine binding inhibition, biochemical qHTS; also: potency is read from the fitted curve at half-maximal effect; nearly all actives have a fitted effect of over 70% in size
AlphaScreen ctr2 – AlphaScreen signal inhibition, L3MBTL1 hit counter-screen | shares compounds with L3MBTL1 inh-1 | AlphaScreen counterscreen, signal inhibition | Potency, µM (series often up to 57.1 µM), for the others: at the highest dose activity change, negative = inhibition, usual class: inhibitors | 500 tested, under 10 active; also: potency is read from the fitted curve at half-maximal effect; 0% is about no effect
An asterisk follows results filed as active; u = inconclusive; x = no result shown; [ ] = dose if it differs, or a comment. Unless noted, calls follow the shape of the dose curve; as a rule, active = well fitted curve in the direction sought with a large enough effect; inconclusive = small, poorly fitted or top-dose-only effect, or another doubt; inactive = no such curve, though single readings can be large; an effect the other way counts as inactive or inconclusive.

SMILES	USP2a block	L3MBTL1 inh-1	CtBP-E1A blk	uPA surface inh	Six1-Eya2 blk	Eya2 inh	L3MBTL1 inh-2	AlphaScreen ctr2
CCS(=O)(=O)N1Cc2ccccc2CC1C(=O)Nc1nnc(SCc2ccc(C#N)cc2)s1 (centres undefined)	-10%	18µM*	-7	-1%	-8	-15%	3.4*	20%
Nc1ccc(Nc2ccccc2)c(S(=O)(=O)O)c1	2%	16µM*	-10	0%	-23	15%	2.7*	u
COc1cnc(-c2ccccn2)nc1Oc1ccccc1	2%	32µM*	-67*	1%	u	-3%	21*	40%
CCOc1cc(CNc2ccc(N(C)C)cc2)cc(Br)c1OCC(=O)NC(C)(C)C	2%	u	u	-4%	-4	-21%	x	x
Brc1ccc(/C=N/Nc2nc3ccccc3o2)cc1	-1%	x	-13	-23%	-8	-4%	x	x
Cc1ccc(C(=O)OCC(=O)c2ccc(CC(=O)N3CCOCC3)s2)c(C)c1	3%	20µM*	2	2%	-18	17%	3*	8%
Cc1[nH]n2cnnc2c(=O)c1Br	0%	x	4	13%	4	7%	x	x
CCN(CC(=O)Nc1c(F)cccc1F)C(=O)/C=C/c1ccc2ccccc2n1	-1%	3.2µM*	-1	2%	-26	-21%	1.7*	8%
O=C(Cc1cccs1)N/N=C/C=C\c1ccco1	-13%	-21%	4	-9%	-18	-14%	x	x
O=C1NC(=Nc2ccc(Cl)cc2)/C(=C/c2ccco2)S1	0%	25µM*	5	2%	-10	4%	8.4*	5%
COCCNC(=O)c1cc(S(=O)(=O)N(C)c2ccccc2OC)ccc1C	3%	-1%	2	-3%	15	2%	x	x
CCCCN(C(=O)c1ccc(NC(=O)C(C)C)cc1)c1ccccc1	2%	-4%	4	1%	0	3%	x	x
CCCCN(C(=O)c1cccc(-n2cccc2)c1)c1c(N)n(Cc2ccccc2)c(=O)[nH]c1=O	1%	20µM*	x	x	x	24%	4.2*	-29%
Cc1ccc(S(=O)(=O)N2CCN(C(=O)c3cccc(-n4cccc4)c3)CC2)cc1	2%	u	20	-4%	-15	6%	x	x
Cc1ccc(N2NC(=O)/C(=C/c3ccc(-c4ccc(Cl)c(C(=O)O)c4)o3)C2=O)cc1	-1%	28µM*	0	0%	-10	-6%	11*	-2%
O=C(O)c1cc(-c2ccco2)nc2ccc(Br)cc12	1%	4.5µM*	-7	10%	u	15%	2.4*	1%
CC(=O)Oc1cc2cccc(OC(C)=O)c(=O)c2c(OC(C)=O)c1OC(C)=O	-3%	0.35µM*	-28	u	u	-11%	1.5*	-11%
O=C(C[n+]1ccccc1)N/N=C/c1ccccc1F	2%	x	u	-3%	1	7%	x	x
Cc1ccc(CS(=O)Cc2ccc(C(=O)NCc3ccc(OC(C)C)cc3)o2)cc1 (centres undefined)	-4%	x	-6	-2%	1	-6%	x	x
COC(=O)CSc1ncnc2c1sc1nc3c(cc12)COC(C)(C)C3	2%	4%[11.4 µM]	10	-5%	3	-7%	x	x
C[C@@H]1CN([C@H](C)CO)C(=O)CCCn2nncc2CO[C@H]1CN(C)S(C)(=O)=O	x	x	5	x	7	x	x	x
CCCCC1(C)OC(=O)C(=Cc2ccc(-c3ccc(Cl)c(C(=O)O)c3)o2)C(=O)O1 (centres undefined)	0%	7.9µM*	2	0%	-8	0%	13*	1%
CCCCCCNC(=O)c1cc(-c2ccco2)nc2ccccc12	-17%	14µM*	7	2%	-26	-29%	7.5*	8%
COc1ccc(/C=C/C(=O)OCC(=O)Nc2ccc(Cl)cn2)cc1	-3%	4%	x	-8%	-3	5%	x	x
Cc1ccc(Cn2cc(/C=N/NC(=O)Cc3nnc(NC(=O)c4ccc(C)cc4)s3)c3ccccc32)cc1	14%	x	x	-5%	1	2%	x	x
SMILES	USP2a block	L3MBTL1 inh-1	CtBP-E1A blk	uPA surface inh	Six1-Eya2 blk	Eya2 inh	L3MBTL1 inh-2	AlphaScreen ctr2
O=C(Nc1ccc2nc(-c3ccco3)c(-c3ccco3)nc2c1)NC1CC1	1%	4µM*	u	-3%	-68*	3%	2.4*	-18%
Cc1ccnc(NC(=O)c2cnc(Cl)c(Cl)c2)c1	1%	x	-1	-4%	-4	11%	x	x
NC(c1ccccc1)c1csc(Nc2ccc(C(=O)NCCO)cc2)n1 (centres undefined)	x	x	-21	x	-7	x	x	x
CC1CCN(C(=O)CN(c2ccc3c(c2)OCCO3)S(=O)(=O)c2ccccc2)CC1	0%	x	7	1%	5	-5%	x	x
O=C(CSc1cccc2cccnc12)Nc1ccccc1F	3%	-2%	u	4%	u	1%	x	x
O=C(NCC(c1ccccc1Cl)N1CCCC1)c1ccc(N2CCCC2=O)cc1 (centres undefined)	4%	1%	0	-3%	-4	-9%	x	x
CCn1c2ccccc2c2cc(N=C3SC(CC(=O)Nc4ccccc4OC)C(=O)N3CCOC)ccc21 (centres undefined)	5%	28µM*	-8	2%	-14	-2%	7.5*	u
COC(=O)\C(C(C)=O)=C(/C=C/C=C/N(C)C)N(C)C	3%	14µM*	6	2%	-10	25%	6.7*	19%
O=C(N/N=C/c1ccccn1)c1cc(Br)ccc1O	1%	x	u	0%	-24	-20%	x	x
Cn1nc2c(c1C(=O)O)CCCC2	-1%	5.6µM*	10	0%	-24	-1%	15*	15%
O=c1oc2ccccc2c(O)c1C=NCc1ccccn1	4%	16µM*	u	-4%	u	-4%	21*	25%
CC(=O)c1c(COC(=O)c2ccncc2)nc2ccccc2[n+]1[O-]	-19%	35µM*	-2	1%	-9	26%	u	-1%
Cn1cc(C(=O)c2ccccc2C(=O)O)cc1C(=O)C(Cl)(Cl)Cl	0%	x	1	7%	11	-9%	x	x
COC(=O)C1CCN(C(=O)c2cc(-c3ccco3)nc3ccccc23)CC1	u	0.79µM*	x	-21%	-30	-20%	5.3*	2%
